What follows are sequences tested against PDIA5 (assay: pooled miR-30 sensor sort-seq; sequence = guide strand). Conditions: shRNA.
TAGTCTTTCATGGTCTCCCTCC was tested, and the sensor-assay potency score (higher = more potent) was -0.586. In the case of TCAACCTTTTTGTCCTTCGGGC, the sensor-assay potency score (higher = more potent) is reported as -0.306. For TTCAACGTAGGAAACTCTGAGA, the sensor-assay potency score (higher = more potent) was -0.249. TACTTTTCTGCGAACTTCCCAT gave a sensor-assay potency score (higher = more potent) of -0.283.

What follows are sequences tested against PDLIM4 in the same assay as above. Conditions: shRNA.
In the case of AAAGAAGTAACCACGCTGCTTG, the sensor-assay potency score (higher = more potent) is reported as 0.146. With TAGAGCTTGTCCCGTGCCTTGA the sensor-assay potency score (higher = more potent) was -0.615. TCGGAGCCCAGGTCGACTCTGC was tested, and the sensor-assay potency score (higher = more potent) was -1.11. Sequence TGCACATGAAGCACTCGGGATG has a sensor-assay potency score (higher = more potent) of -1.65. AGACAGTGTGAGGTGATCGTGG gave a sensor-assay potency score (higher = more potent) of -1.1. For TTGTGAGGGACTGGAAAGCGAG, the sensor-assay potency score (higher = more potent) was -1.61. TTGGTCTGCCATCTTCTGGCCC showed a sensor-assay potency score (higher = more potent) of -0.715. TACACCGCCACCACGTCGTAGC was tested, and the sensor-assay potency score (higher = more potent) was -0.286. With TCACTGCACATGAAGCACTCGG the sensor-assay potency score (higher = more potent) was -0.799. In the case of TTGTCCATATGGAGATCCCAGG, the sensor-assay potency score (higher = more potent) is reported as -1.39. TGAGCTCTGTGCTCTCACCATT was tested, and the sensor-assay potency score (higher = more potent) was -1.16. For TCAGGATCGATGTGGATCCTGT, the sensor-assay potency score (higher = more potent) was -1.13.

What follows are sequences tested against PDP1 in the same assay as above. Conditions: shRNA.
With TGAAACTGTATTCATTAGCTTT the sensor-assay potency score (higher = more potent) was -0.926. In the case of TTGTCATTCAACTGGTCTGGGC, the sensor-assay potency score (higher = more potent) is reported as -1.11. TTGAACTGAACTACAATGATTG gave a sensor-assay potency score (higher = more potent) of -0.787. TACAACATGAGAATTGAACTGA gave a sensor-assay potency score (higher = more potent) of 1.04. With TGCATTTTCAATCTCTAGCAAA the sensor-assay potency score (higher = more potent) was -1.4. TTTAAGGATGCTATTGACTTGT showed a sensor-assay potency score (higher = more potent) of 0.228. With TTTTGAAGGTCAATGCTCCATT the sensor-assay potency score (higher = more potent) was -0.4. TTAGGAGGAATAAACTTGGTAT gave a sensor-assay potency score (higher = more potent) of -0.0779. TAGAACTGACATTTTTGCCGTC was tested, and the sensor-assay potency score (higher = more potent) was 0.378. For TATTATAGTAGTATCTTTTTAA, the sensor-assay potency score (higher = more potent) was -1.01. TATTCATTGTCATTCAACTGGT was tested, and the sensor-assay potency score (higher = more potent) was -0.478. In the case of ATGATTGTAATGTCATCTCTGT, the sensor-assay potency score (higher = more potent) is reported as 0.0872.

What follows are sequences tested against PDZD4 in the same assay as above. Conditions: shRNA.
TTTTATACAGCTCCACCTCCTC showed a sensor-assay potency score (higher = more potent) of -1.13. TCGTCGTCGGTCGTCATACCGC gave a sensor-assay potency score (higher = more potent) of -1.57. For TCATCCAGGAAGTCATCCCGGT, the sensor-assay potency score (higher = more potent) was -0.501. Sequence TCGTCGGTCGTCATACCGCTGC has a sensor-assay potency score (higher = more potent) of -0.818. Work on TCACTTTGTACTGCTCCTCCGG yielded a sensor-assay potency score (higher = more potent) of -0.937. TACACCGTTAATCTGGATGATG gave a sensor-assay potency score (higher = more potent) of -1.18. In the case of TTCACTTTCCACTCCATGCGCG, the sensor-assay potency score (higher = more potent) is reported as -0.515. With TTGATCTCCAGGAGCTCACGGT the sensor-assay potency score (higher = more potent) was -0.853. In the case of TTGCAGGCCAAACTTGCGCAGG, the sensor-assay potency score (higher = more potent) is reported as -1.4. For TTTGGCTGCAATGCTGTTGGGA, the sensor-assay potency score (higher = more potent) was -0.7. For TGTCCTTGTCCGACTTCTCGGG, the sensor-assay potency score (higher = more potent) was -0.294. In the case of TTTCAGTTTACGAGCACGCAGC, the sensor-assay potency score (higher = more potent) is reported as -0.95.

Reference: the OligoGym collection
